Pf growth 96h – Primary qHTS for delayed death inhibitors of the malarial parasite plastid, 96 hour incubation. P. falciparum luciferase reporter growth, 96 h. Potency, µM (highest dose often 28.7 µM), for the others: at the highest dose activity change, negative = inhibition, usual class: inhibitors. 320,000 tested, 6.9% active; note: potency is the fitted concentration of half-maximal effect; % is set by controls: 0 for no effect and ±100 for the full control effect
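Parasite growth measured via integrated firefly luciferase reporter in P. falciparum. Infected erythrocytes at 2% hematocrit, 0.05% parasitemia final were treated 96 hours at 37 C under 5% CO2, and luminescence was read.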
Cycloheximide cs – Cycloheximide Counterscreen for Small Molecule Inhibitors of Shiga Toxin; cell reporter, cycloheximide protein synthesis inhibition counterscreen; max response, %; 300,000 tested, 12% active; in the data active = max response mostly above about 13%, no sharp cut-off; inactive = mostly below about 14%; note: read at 38.3 µM for the half of the compounds with a filed dose; 0% is about no effect
Pf growth 48h – Primary qHTS for delayed death inhibitors of the malarial parasite plastid, 48 hour incubation; P. falciparum luciferase growth in erythrocytes, 48 h; Potency, µM (top dose mostly 28.7 µM), for inactives: at the top dose activity change, negative = inhibition, actives largely listed as inhibitors; 310,000 tested, 5.9% active; note: potency is the fitted concentration of half-maximal effect; % is set by controls: 0 for no effect and ±100 for the full control effect
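First compound was added to culture medium, then infected red cells at 0.1% parasitemia and 2% hematocrit (final). After incubation at 37 C under 5% CO2, luciferase detection reagent was dispensed and light output recorded.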
Shiga inhibitor – A qHTS for Small Molecule Inhibitors of Shiga Toxin | inhibition, % at 38.7 µM | Vero cells, Shiga toxin protein synthesis inhibition reporter | 290,000 tested, 9.2% active | AID 2315, 2010; in the data active = inhibition mostly above about 28%, no sharp cut-off; inactive = mostly below about 43%; note: 0% is about no effect
LmPK inhibitor – qHTS Assay for Inhibitors of Leishmania Mexicana Pyruvate Kinase (LmPK); Q27686; purified LmPK, Kinase-Glo ATP luminescence, 1 h; Potency, µM (top dose mostly 57.5 µM), inactives show at the top dose activity change, negative = inhibition, actives largely listed as inhibitors; 290,000 tested, 0.37% active; AID 1721, 2009; note: potency is the fitted concentration of half-maximal effect; % is set by controls: 0 for no effect and ±100 for the full control effect
Target sequence (Q27686 whole entry, looked up): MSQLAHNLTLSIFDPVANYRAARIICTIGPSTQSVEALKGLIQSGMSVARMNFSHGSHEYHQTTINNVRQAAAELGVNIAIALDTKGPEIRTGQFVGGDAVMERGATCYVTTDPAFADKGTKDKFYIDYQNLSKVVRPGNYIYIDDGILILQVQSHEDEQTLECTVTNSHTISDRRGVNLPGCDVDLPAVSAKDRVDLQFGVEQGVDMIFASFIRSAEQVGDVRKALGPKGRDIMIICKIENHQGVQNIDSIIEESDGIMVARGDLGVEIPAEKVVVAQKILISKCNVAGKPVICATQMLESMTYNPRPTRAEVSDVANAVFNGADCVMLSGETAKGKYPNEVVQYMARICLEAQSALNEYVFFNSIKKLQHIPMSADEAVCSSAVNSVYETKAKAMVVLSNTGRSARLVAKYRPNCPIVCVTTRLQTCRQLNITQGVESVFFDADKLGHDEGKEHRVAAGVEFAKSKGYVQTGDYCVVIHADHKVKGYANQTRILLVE
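qHTS format; LmPK 0.1 nM; substrates PEP 0.5 mM and ADP 0.1 mM. One-hour room-temperature incubation, then coupled luciferase luminescence; 0.5 nM enzyme wells mark activation.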
* hit, by the source's call; ? = inconclusive; / = not tested or not shown; [ ] = remark or other dose. Sampled rows, rich in hits. Any-hit rate of the full collection: about 22%. Unless noted, calls come from the whole dose curve; as a rule, active = well fitted inhibition curve with a large enough effect; inconclusive = small, poorly fitted or top-dose-only effect, or another doubt; inactive = no such curve, though single readings can be large or run the other way.

SMILES | Pf growth 96h | Cycloheximide cs | Pf growth 48h | Shiga inhibitor | LmPK inhibitor
CC(C)C(=O)Nc1nnc(-c2ccco2)s1 | 29.8% | 29.4* | 35.5% | 95.1* | -3.8%
COCCNC(=S)N1CCC(NC(=O)c2ccco2)CC1 | 83.2% | -4.5 | 19.3% | -4.1 | 1.3%
COc1ccc(C[C@H]2CN3C(=NC[C@@H]3Cc3ccc(O)cc3)N2C[C@H](C)NC(=O)c2ccc(C)c(Br)c2)cc1 | 0.828µM* | -5.0 | 1.47µM* | -4.7 | 3.6%
CN(Cc1ccccc1)c1nc2c(c(=O)[nH]c(=O)n2C)n1Cc1ccccc1 | -14.3% | -2.9 | ? | -10.0 | 11.1%
O=c1c2ncn([C@@H]3O[C@@H]4COP(=O)(O)O[C@H]4[C@H]3O)c2nc2[nH]c(-c3ccccc3)cn12 | / | -4.2 | / | -7.3 | /
O=C(NCCN1CCCCC1)c1cc(Cl)ccc1Cl | 4.65µM* | -2.6 | 0.0% | 2.3 | 3.2%
CC(C)(C)OC(=O)COc1ccc(/C=N/NC(=O)CN2CCCCC2)cc1 | 56.6% | 44.9* | 135.5% | 88.1* | 1.4%
COc1cccc(CNc2ccccc2O)c1OCc1ccccc1F | 7.2% | -2.8 | -29.3% | 27.4 | -4.8%
O=C(O)c1cc(N/N=C/c2ccncc2)ccc1Cl | 442.4% | 21.4* | 154.6% | 59.5* | -15.5%
COc1ccccc1N=C1SCC(=O)N1Cc1ccco1 | 0.5% | 0.9 | 1.0% | 14.4 | -0.4%
O=C(O)Cc1coc2cc3c(cc12)CCC3 | 105.8% | -1.5 | ? | -7.3 | 2.1%
COc1cccc(OC)c1C(=O)NCC12CC3CC(C1)CC(CNC(=O)c1c(OC)cccc1OC)(C3)C2 | 3.29µM* | -1.4 | 34.3% | 2.6 | 4.8%
Cc1ccc(/C=C/C(=O)c2ccc([N+](=O)[O-])o2)cc1 | -9.2% | / | ? | / | /
CC1(OC(=O)C2CCCC2)C(=O)C=C2C=C(c3ccsc3)N(C3CCCCC3)C=C2C1=O (stereo not given) | ? | -4.2 | 11.7µM* | -2.2 | -0.1%[11.5 µM]
COc1ccc(OC)c(/C=N/N=C2\SCC(=O)N2Cc2ccco2)c1 | -0.8% | 17.6* | -6.6% | 1.9 | 0.9%
Cc1cc(S(=O)(=O)N2CCCCC2)ccc1OCC(=O)N1CCCC1 | ? | -3.5 | -21.4% | 7.1 | 0.7%
FC(F)Oc1ccccc1/C=N/Nc1nc2ccccc2o1 | 129.6% | 44.0* | 77.4% | 74.1* | -2.9%
Cc1nc2ccc(NC(=O)CCC3CCCC3)cc2s1 | 128.1% | 45.1* | 73.8% | 96.8* | 0.4%
CCCCCN(C(=O)NC(=O)Nc1ccc(C)cc1C)S(C)(=O)=O | 10.7% | -4.5 | -1.8% | 23.5 | 10.3%
Nc1ccccc1C(=O)NNc1ncc(C(F)(F)F)cc1Cl | ? | 0.8 | -10.7% | -3.8 | -1.5%
COc1cccc(-c2cc3nc(-c4ccccc4)cc(N4CCCC(O)C4)n3n2)c1 (stereo not given) | 7.8% | 0.8 | 11.7µM* | -8.6 | -6.5%
CCOC(=O)C(CCCP(=O)(c1ccccc1)c1ccccc1)(NC(C)=O)C(=O)OCC | -22.0% | 1.7 | 10.5% | 1.1 | -8.5%
O=C(CN1C(=O)CCC1=O)c1ccc(-c2ccccc2)cc1 | 9.6% | 62.8* | 78.9% | 82.8* | 4.5%
CCOC(=O)Nc1sc2c(c1C(N)=O)CCC(C)C2 (stereo not given) | -28.1% | 1.0 | 43.2% | -2.3 | -0.9%
CC1CCCN(Cc2c(O)ccc3c2O/C(=C\c2ccco2)C3=O)C1 (stereo not given) | 3.29µM* | -2.1 | 2.33µM* | -2.1 | 5.7%
SMILES | Pf growth 96h | Cycloheximide cs | Pf growth 48h | Shiga inhibitor | LmPK inhibitor
Cc1cc(=O)[nH]c(COc2ccccc2)n1 | / | 3.2 | 55.8% | -8.1 | -8.7%
CC1CCN(CCOCCOc2ccccc2-c2ccccc2)CC1 | 20.5% | -1.8 | ? | -12.4 | -2.1%
Cn1cc(/C=C2\SC(=O)N(c3ccc(O)cc3)C2=O)c2ccccc21 | ? | 44.9* | ? | 90.6* | 5.0%
CCOC(=O)CCNC(=O)N1CCC(CCC(=O)NCc2ccc(F)cc2)CC1 | ? | 0.8 | ? | 0.8 | 0.1%
CCN(CC(=O)Nc1c(F)cccc1F)C(=O)c1ccc2c(c1)OCCO2 | 35.6% | / | 24.9% | / | /
CC(C)(CO)CNC(=O)CCc1nnc(C2(c3ccc(Cl)cc3)CCC2)o1 | ? | 3.5 | -5.9% | 11.0 | 8.3%

Compound activity (PubChem)
